This passage reports AC50 and outcome results from PubChem BioAssay (EPA / NIEHS).

Broadly, the AC50 is the midpoint of the concentration-response curve, whichever way the signal moves.

What all share (details): mRNA level, 48 h; actives raise or lower the signal
Read-out in experiment [1]: ABC Transporter (ABCC2), ABCC2 (gene 1244)
As to the kind of experiment: LTEA_HepaRG_ABCC2: Life Technologies and Expression Analysis (LTEA) Assay for ABC Transporter (ABCC2) using HepaRG (AID 2283464). The essentials:
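Endpoint is ABCC2 transcript level from qRT-PCR, normalized to three housekeeping genes and fitted bidirectionally relative to DMSO. Human HepaRG cells received test chemical for 48 h at up to 100 uM (8 points, half-log steps, 0.5% DMSO), duplicate wells.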

Read-out in experiment [2]: Broad substrate specificity ATP-binding cassette transporter ABCG2 (Homo sapiens) (UniProt Q9UNQ0)
In words: LTEA_HepaRG_ABCG2: Life Technologies and Expression Analysis (LTEA) Assay for ABC Transporter (ABCG2) using HepaRG (AID 2283465). The essentials:
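HepaRG, 48 h exposure, 8-pt half-log series from 100 uM, 0.5% DMSO vehicle, duplicates. Readout: ABCG2 transcript by qRT-PCR (Fluidigm array), housekeeping-normalized; bidirectional curve fit relative to DMSO baseline.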

Read-out in experiment [3]: ATP-citrate lyase (ACLY), ACLY (gene 47)
In words: LTEA_HepaRG_ACLY: Life Technologies and Expression Analysis (LTEA) Assay for ATP-citrate lyase (ACLY) using HepaRG (AID 2283466). The essentials:
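qRT-PCR readout of ACLY transcript after 48 h chemical treatment of HepaRG cells; expression normalized to three housekeeping genes. Eight-point half-log series, highest 100 uM, 0.5% DMSO vehicle. Gain or loss fitted against DMSO baseline.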

Read-out in experiment [4]: Peroxisomal acyl-coenzyme A oxidase 1 (ACOX1) gene, ACOX1 (gene 51)
As to the kind of experiment: LTEA_HepaRG_ACOX1: Life Technologies and Expression Analysis (LTEA) Assay for Peroxisomal acyl-coenzyme A oxidase 1 (ACOX1) gene using HepaRG (AID 2283467). The method, boiled down:
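HepaRG, 48 h chemical exposure, 8-pt half-log series from 100 uM top, 0.5% DMSO vehicle, duplicates. Readout: ACOX1 mRNA by Fluidigm qRT-PCR, housekeeping-normalized; bidirectional fit vs DMSO baseline.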

Read-out in experiment [5]: Alkaline Phosphatase, Placental (ALPP) gene, ALPP (gene 250)
As to the kind of experiment: LTEA_HepaRG_ALPP: Life Technologies and Expression Analysis (LTEA) Assay for Alkaline Phosphatase, Placental (ALPP) gene using HepaRG (AID 2283468). The essentials: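 ALPP transcript level, measured by qRT-PCR and normalized to three housekeeping genes (ACTB, GAPDH, POLR2A), after 48 h dosing of differentiated HepaRG in serum-free induction medium. Top concentration 100 uM with half-log dilutions (8 points, 0.5% DMSO, duplicates); bidirectional fitting relative to DMSO.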

Read-out in experiment [6]: Bcl-2 (BAX) gene, BAX (gene 581)
In words: LTEA_HepaRG_BAX: Life Technologies and Expression Analysis (LTEA) Assay for Bcl-2 (BAX) gene using HepaRG (AID 2283470). The method, boiled down:
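qRT-PCR read-out of BAX mRNA, normalized to three housekeeping genes, after 48 h chemical exposure of human HepaRG cells in serum-free induction medium; eight-point half-log series, top 100 uM, 0.5% DMSO vehicle; bidirectional fit versus DMSO.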

Read-out in experiment [7]: adenosine kinase (ADK) gene, ADK (gene 132)
As to the kind of experiment: LTEA_HepaRG_ADK: Life Technologies and Expression Analysis (LTEA) Assay for adenosine kinase (ADK) gene using HepaRG (AID 2283471). The method, boiled down:
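Following 48 h exposure of HepaRG cells in 0.5% DMSO (top concentration 100 uM, duplicate wells), ADK mRNA induction or suppression was measured by qRT-PCR, normalised to ACTB/GAPDH/POLR2A, and fitted bidirectionally relative to vehicle.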

Read-out in experiment [8]: Alpha-fetoprotein (AFP) gene, AFP (gene 174)
As to the kind of experiment: LTEA_HepaRG_AFP: Life Technologies and Expression Analysis (LTEA) Assay for Alpha-fetoprotein (AFP) gene using HepaRG (AID 2283472). The method, boiled down: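 qRT-PCR (Fluidigm TaqMan) readout of AFP transcript, normalized to three housekeeping genes, fitted bidirectionally against 0.5% DMSO baseline. HepaRG cells received chemicals for 48 h in serum-free induction medium, top concentration 100 uM, half-log steps.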

Read-out in the next experiment: BCL2L11 (gene 10018)
As to the kind of experiment: LTEA_HepaRG_BCL2L11: Life Technologies and Expression Analysis (LTEA) Assay for Bcl-2 (BCL2L11) gene using HepaRG (AID 2283473). The essentials:
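BCL2L11 transcript levels are measured by Fluidigm qRT-PCR, normalized to three housekeeping genes. HepaRG cultures were plated 48 h, then treated 48 h with test chemical (top 100 uM, half-log, 0.5% DMSO vehicle); curves were fitted bidirectionally against DMSO.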

Read-out in experiment [9]: Apolipoprotein A-V (APOA5) gene, APOA5 (gene 116519)
As to the kind of experiment: LTEA_HepaRG_APOA5: Life Technologies and Expression Analysis (LTEA) Assay for Apolipoprotein A-V (APOA5) gene using HepaRG (AID 2283474). The essentials: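 APOA5 transcript levels were quantified by qRT-PCR, normalized to three housekeeping genes, after 48 h chemical treatment of HepaRG cells (8 points, 100 uM maximum, half-log steps, 0.5% DMSO). Curves fitted in both directions against vehicle.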

Read-out in experiment [10]: Apoptosis regulator Bcl-2 (Homo sapiens) (UniProt P10415)
In words: LTEA_HepaRG_BCL2: Life Technologies and Expression Analysis (LTEA) Assay for Bcl-2 gene using HepaRG (AID 2283475). The essentials:
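qRT-PCR read-out (Fluidigm TaqMan) of BCL2 transcript, normalised to three housekeeping genes, after 48 h chemical exposure of HepaRG cells; 8-point half-log series, top 100 uM, 0.5% DMSO vehicle. Gain or loss of signal fitted relative to DMSO baseline.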

Read-out in experiment [11]: Bcl-2 (BID) gene, BID (gene 637)
As to the kind of experiment: LTEA_HepaRG_BID: Life Technologies and Expression Analysis (LTEA) Assay for Bcl-2 (BID) gene using HepaRG (AID 2283476). The essentials: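 HepaRG, 48 h exposure, 8-pt half-log series, top 100 uM, 0.5% DMSO vehicle, duplicates. Readout: BID mRNA by TaqMan qRT-PCR; housekeeping-normalized; bidirectional curve fit vs DMSO baseline.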

Read-out in a further experiment: Caspase-3 (Homo sapiens) (UniProt P42574)
In words: LTEA_HepaRG_CASP3: Life Technologies and Expression Analysis (LTEA) Assay for cysteine-aspartic acid protease (CASP3) using HepaRG (AID 2283477). The method, boiled down: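 Expression of CASP3 was quantified by TaqMan qRT-PCR against three housekeeping genes (ACTB, GAPDH, POLR2A), bidirectionally versus 0.5% DMSO. HepaRG cultures received compounds in duplicate, top 100 uM with half-log steps, for 48 h in serum-free induction medium.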

Read-out in experiment [12]: Cytochrome P450 (CYP24A1), CYP24A1 (gene 1591)
In words: LTEA_HepaRG_CYP24A1: Life Technologies and Expression Analysis (LTEA) Assay for Cytochrome P450 (CYP24A1) using HepaRG (AID 2283478). The method, boiled down: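 mRNA of CYP24A1 quantified by TaqMan qRT-PCR (ACTB/GAPDH/POLR2A normalization) after 48 h chemical exposure of HepaRG cells, top concentration 100 uM, half-log steps, 0.5% DMSO vehicle, duplicates. Curves fitted bidirectionally against DMSO baseline.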

Read-out in experiment [13]: Cytochrome P450 (CYP1A2), CYP1A2 (gene 1544)
As to the kind of experiment: LTEA_HepaRG_CYP1A2: Life Technologies and Expression Analysis (LTEA) Assay for Cytochrome P450 (CYP1A2) using HepaRG (AID 2283479). The method, boiled down: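 CYP1A2 transcript measured by TaqMan qRT-PCR against three housekeeping genes after 48-hour chemical exposure of HepaRG cells. Eight-point half-log series topping at 100 uM in 0.5% DMSO, duplicates; gain or loss fitted relative to vehicle.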

Read-out in experiment [14]: cysteine-aspartic acid protease (CASP8), CASP8 (gene 841)
In words: LTEA_HepaRG_CASP8: Life Technologies and Expression Analysis (LTEA) Assay for cysteine-aspartic acid protease (CASP8) using HepaRG (AID 2283480). The essentials:
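qRT-PCR readout of CASP8 mRNA, normalized to three housekeeping genes, after 48 h chemical exposure of HepaRG cells; 8-point half-log series, top 100 uM, 0.5% DMSO vehicle. Bidirectional curve fitting against DMSO baseline.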

Read-out in experiment [15]: Cytochrome P450 (CYP2B6), CYP2B6 (gene 1555)
In words: LTEA_HepaRG_CYP2B6: Life Technologies and Expression Analysis (LTEA) Assay for Cytochrome P450 (CYP2B6) using HepaRG (AID 2283481). The essentials:
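CYP2B6 transcript level quantified by qRT-PCR against three housekeeping genes, fitted bidirectionally relative to DMSO. HepaRG cultures received chemicals for 48 h, 8-point half-log series from 100 uM in 0.5% DMSO, duplicate wells, serum-free induction medium.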

Read-out in experiment [16]: Cytochrome P450 2C19 (Homo sapiens) (UniProt P33261)
In words: LTEA_HepaRG_CYP2C19: Life Technologies and Expression Analysis (LTEA) Assay for CYP2C19 using HepaRG (AID 2283482). The method, boiled down:
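CYP2C19 transcript levels by qRT-PCR, normalized to three housekeeping genes, in HepaRG cells after 48 h chemical exposure. Eight-point half-log series topping at 100 uM, 0.5% DMSO vehicle. Increases and decreases both fitted against DMSO.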

Read-out in the next experiment: CYP2C8 (gene 1558)
In words: LTEA_HepaRG_CYP2C8: Life Technologies and Expression Analysis (LTEA) Assay for CYP2C8 using HepaRG (AID 2283483). The essentials:
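HepaRG (human liver line), 48 h chemical exposure, 8-pt half-log series from 100 uM, 0.5% DMSO vehicle. Readout: CYP2C8 transcript by qRT-PCR, housekeeping-normalized. Bidirectional fit vs DMSO baseline.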

Read-out in experiment [17]: Bcl-2 (BAD) gene, BAD (gene 572)
In words: LTEA_HepaRG_BAD: Life Technologies and Expression Analysis (LTEA) Assay for Bcl-2 (BAD) gene using HepaRG (AID 2283469). The method, boiled down:
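HepaRG, 48 h exposure, 8-pt half-log curve from 100 uM in 0.5% DMSO, duplicates. Readout: TaqMan qRT-PCR for BAD mRNA, housekeeping-normalised (ACTB/GAPDH/POLR2A); gain or loss fitted against DMSO baseline.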

Active and inactive are the calls of the source. Rule for the calls: active = hit-call score of the fitted dose curve at least 0.9, where 1 is the maximum; inactive = score below 0.9.

Broad substrate specificity ATP-binding cassette transporter ABCG2 (Homo sapiens), sequence (Q9UNQ0 whole entry, looked up): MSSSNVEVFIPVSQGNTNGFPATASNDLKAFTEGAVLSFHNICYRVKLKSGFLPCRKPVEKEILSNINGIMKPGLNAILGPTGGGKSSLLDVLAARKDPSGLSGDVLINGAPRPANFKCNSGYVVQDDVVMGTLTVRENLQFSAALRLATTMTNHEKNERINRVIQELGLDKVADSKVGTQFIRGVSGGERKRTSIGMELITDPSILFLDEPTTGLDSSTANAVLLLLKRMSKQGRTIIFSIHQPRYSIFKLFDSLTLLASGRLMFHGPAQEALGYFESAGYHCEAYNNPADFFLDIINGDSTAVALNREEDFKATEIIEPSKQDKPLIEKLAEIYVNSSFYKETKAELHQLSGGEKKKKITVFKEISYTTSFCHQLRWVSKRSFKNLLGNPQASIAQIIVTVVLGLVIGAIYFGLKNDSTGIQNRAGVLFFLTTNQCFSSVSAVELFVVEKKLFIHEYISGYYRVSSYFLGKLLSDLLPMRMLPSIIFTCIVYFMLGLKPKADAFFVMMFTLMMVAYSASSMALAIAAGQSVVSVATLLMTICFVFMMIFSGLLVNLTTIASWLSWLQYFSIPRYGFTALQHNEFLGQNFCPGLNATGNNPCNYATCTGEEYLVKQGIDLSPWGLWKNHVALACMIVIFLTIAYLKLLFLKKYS
Cytochrome P450 2C19 (Homo sapiens), sequence (P33261 whole entry, looked up): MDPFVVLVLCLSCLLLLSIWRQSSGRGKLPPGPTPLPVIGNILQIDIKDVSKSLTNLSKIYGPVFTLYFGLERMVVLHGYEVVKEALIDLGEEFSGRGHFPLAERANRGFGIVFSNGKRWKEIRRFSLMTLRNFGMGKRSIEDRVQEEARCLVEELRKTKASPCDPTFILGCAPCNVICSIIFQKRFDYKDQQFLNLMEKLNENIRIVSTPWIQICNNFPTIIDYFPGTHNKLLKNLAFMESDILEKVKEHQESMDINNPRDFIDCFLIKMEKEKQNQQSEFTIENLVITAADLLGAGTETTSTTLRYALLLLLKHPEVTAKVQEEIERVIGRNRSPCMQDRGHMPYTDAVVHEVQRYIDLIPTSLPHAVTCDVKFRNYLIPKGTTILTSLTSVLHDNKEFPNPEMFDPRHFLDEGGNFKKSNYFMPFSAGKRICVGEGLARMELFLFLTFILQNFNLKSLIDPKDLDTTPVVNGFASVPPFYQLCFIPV
Caspase-3 (Homo sapiens), sequence (P42574 whole entry, looked up): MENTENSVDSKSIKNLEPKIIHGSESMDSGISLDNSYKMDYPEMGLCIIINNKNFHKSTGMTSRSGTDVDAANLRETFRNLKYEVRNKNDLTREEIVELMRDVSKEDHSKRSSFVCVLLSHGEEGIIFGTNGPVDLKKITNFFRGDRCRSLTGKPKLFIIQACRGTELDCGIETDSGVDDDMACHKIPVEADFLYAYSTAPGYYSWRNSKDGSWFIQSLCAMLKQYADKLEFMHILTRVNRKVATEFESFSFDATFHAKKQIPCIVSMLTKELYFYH
Apoptosis regulator Bcl-2 (Homo sapiens), sequence (P10415 whole entry, looked up): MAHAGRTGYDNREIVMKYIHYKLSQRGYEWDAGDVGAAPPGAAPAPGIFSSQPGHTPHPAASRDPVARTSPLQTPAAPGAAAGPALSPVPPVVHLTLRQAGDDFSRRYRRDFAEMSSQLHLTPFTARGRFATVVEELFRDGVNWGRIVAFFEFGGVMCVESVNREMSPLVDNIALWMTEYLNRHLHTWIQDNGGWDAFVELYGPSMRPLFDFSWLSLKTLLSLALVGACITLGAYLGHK

Regarding `ClC1=C(Cl)C2(Cl)C3C(Cl)C=CC3C1(Cl)C2(Cl)Cl` (stereo unspecified), the AC50 in experiment [1] was 11.4 µM (active); in [2] it was 8.6 µM (active); in [8], 22.7 µM (active); in experiment [15] it was 0.67 µM (active); in experiment [16] it was 2.22 µM (active). For the same molecule, the call (in experiment [3]; in experiment [4]; in experiment [5]; in [6]; in experiment [7]; with BCL2L11 (gene 10018)) was inactive. Further, the molecule was classed as inactive (in [9]; in experiment [10]; in experiment [11]; with Caspase-3 (Homo sapiens); in [12]; in experiment [13]). Besides, the molecule was called inactive (in [14]; with CYP2C8 (gene 1558)).

As to `O=C(Oc1ccc(Br)cc1)N1CCN2CCC1CC2`, the molecule was classed as inactive in experiment [1], in experiment [2], in [4], in experiment [5], in experiment [17] and in experiment [6]. Further, the molecule was called inactive (in experiment [7]; in experiment [8]; in the experiment with BCL2L11 (gene 10018); in experiment [9]; in [11]; with Caspase-3 (Homo sapiens)). Also, the molecule was classed as inactive (in experiment [12]; in experiment [14]; in the experiment with CYP2C8 (gene 1558)). In addition, the AC50 in experiment [3] is 73.5 µM (active); in experiment [13] it was 66.7 µM (active); in [16], 15.2 µM (active).

`O=C(Nc1ccccc1)c1ccccc1I`: the result in experiment [1], in experiment [3], in experiment [4], in [5], in experiment [17] and in [6] was inactive. For the same molecule, the molecule was classed as inactive (in experiment [7]; in the experiment with BCL2L11 (gene 10018); in [9]; in experiment [11]; with Caspase-3 (Homo sapiens); in [12]). The result (in [14]; in experiment [16]; in the experiment with CYP2C8 (gene 1558)) was inactive. The AC50 in [2] is 11.7 µM (active); in experiment [8], 50 µM (active); in experiment [13] it was 10.4 µM (active); in experiment [15], 11.1 µM (active).
